# The supplement of paper PMC3545927
# The other results are listed elsewhere or left out. The hit rate among all sequences tested is not known here.
# Biological target: furin, P09958
# Experiment: furin cleavage Z-score vs untreated control; higher = more cleavage, active = 3.5 or more, inactive = 1 or less, 8 variable residues between constant flanks
# Procedure, shortened: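 The cleavage Z-score was derived for purified furin acting on 8-mer peptides held on magnetic beads and fused to a cDNA oligonucleotide. Digests lasted 7.5, 15 or 30 min at 1:10 enzyme:substrate in 50 mM HEPES pH 7.5 with CaCl2 and NaCl. Sequencing counts of released DNA, log-transformed against furin-free reactions, were lowess-adjusted and scaled by median absolute deviation.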
# furin, P09958, sequence (P09958 whole entry): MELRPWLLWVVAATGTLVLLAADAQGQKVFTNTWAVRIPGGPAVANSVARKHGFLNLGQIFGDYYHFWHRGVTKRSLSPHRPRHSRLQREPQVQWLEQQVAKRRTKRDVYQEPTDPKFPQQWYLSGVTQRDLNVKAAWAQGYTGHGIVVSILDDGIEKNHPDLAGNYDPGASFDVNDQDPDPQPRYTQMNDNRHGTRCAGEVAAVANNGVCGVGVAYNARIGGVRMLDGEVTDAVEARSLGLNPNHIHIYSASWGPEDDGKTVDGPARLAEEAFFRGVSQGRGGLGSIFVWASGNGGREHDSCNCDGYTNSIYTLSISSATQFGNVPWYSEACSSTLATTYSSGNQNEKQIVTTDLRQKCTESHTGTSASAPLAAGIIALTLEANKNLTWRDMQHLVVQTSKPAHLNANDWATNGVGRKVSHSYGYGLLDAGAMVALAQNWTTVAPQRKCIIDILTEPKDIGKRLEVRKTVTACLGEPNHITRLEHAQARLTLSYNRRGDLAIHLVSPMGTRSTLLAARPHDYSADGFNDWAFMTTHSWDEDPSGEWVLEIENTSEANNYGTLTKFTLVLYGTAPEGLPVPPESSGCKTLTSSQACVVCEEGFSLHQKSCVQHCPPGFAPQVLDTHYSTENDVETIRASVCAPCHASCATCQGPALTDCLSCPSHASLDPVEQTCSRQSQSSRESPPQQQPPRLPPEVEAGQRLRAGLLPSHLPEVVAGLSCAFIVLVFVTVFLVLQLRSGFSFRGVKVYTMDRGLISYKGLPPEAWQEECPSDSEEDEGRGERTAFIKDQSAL
Sequence,furin cleavage Z-score (7.5 min),furin cleavage Z-score (15 min),furin cleavage Z-score (30 min)
CAPLLREEVSAGNASASA [HC1230],0.0348 (inactive),-0.15 (inactive),-1.63 (inactive)
CATTPCSQSWAGNASASA [HC1902],-0.685 (inactive),-1.5 (inactive),-0.222 (inactive)
CATTGCSGSWAGNASASA [HC1876],-1.5 (inactive),-0.493 (inactive),0.42 (inactive)
CAHFSRQKRSAGNASASA [FS-535],8.68 (active),10.7 (active),8.57 (active)
CAQPSRQKRSAGNASASA [FS-480],11.2 (active),11.3 (active),7.7 (active)
CASPSGQKRSAGNASASA [FS-723],0.144 (inactive),0.828 (inactive),0.312 (inactive)
CAKDSRQKRSAGNASASA [FS-670],10.3 (active),10.5 (active),7.97 (active)
CAVVCCRMSYAGNASASA [HC110],0.397 (inactive),0.763 (inactive),0.409 (inactive)
CAVVCCSMSHAGNASASA [HC2095],-0.191 (inactive),0.171 (inactive),0.0466 (inactive)
CAARLVVLATAGNASASA [HC831],-1.24 (inactive),-1.13 (inactive),-0.8 (inactive)
CARHHRFPRAAGNASASA [FS-1063],12.2 (active),10.7 (active),8.91 (active)
CARHHRGRGGAGNASASA [FS-2022],-0.128 (inactive),0.955 (inactive),-0.479 (inactive)
CAMASRFPRAAGNASASA [FS-690],11.5 (active),11.7 (active),9.44 (active)
CAKSKKTPMGAGNASASA [HC1475],1.44,0.854 (inactive),-0.61 (inactive)
CAEVVTSTWRAGNASASA [HC2253],0.989 (inactive),0.48 (inactive),1.66
CATTPASGSWAGNASASA [HC41],-0.916 (inactive),-1.61 (inactive),-1.23 (inactive)
CADDMEECSQAGNASASA [HC1811],0.222 (inactive),-0.945 (inactive),-0.707 (inactive)
CARRRRKKARAGNASASA [FS-2790],1.33,1.06,0.0674 (inactive)
CARRRRQAERAGNASASA [FS-2793],10.1 (active),11.9 (active),8.27 (active)
CARRRRDATRAGNASASA [FS-1970],13.2 (active),14.6 (active),10 (active)
CANAVAYYRGAGNASASA [HC867],-0.298 (inactive),0.148 (inactive),1.73
CARVRRNKRSAGNASASA [FS-1275],11.3 (active),10.9 (active),9.58 (active)
CAGPVRLKKKAGNASASA [FS-1527],-0.8 (inactive),-1.68 (inactive),-0.907 (inactive)
CARVRKSKGKAGNASASA [FS-1802],0.157 (inactive),-1.05 (inactive),0.116 (inactive)
CARVRKSLKKAGNASASA [FS-2534],0.916 (inactive),3.69 (active),5.83 (active)
CARVRRNAKKAGNASASA [FS-1978],6.72 (active),5.97 (active),7.62 (active)
CAKRERNKRSAGNASASA [FS-1637],12.5 (active),14.4 (active),10.7 (active)
CARRRKSLKTAGNASASA [FS-2783],0.0718 (inactive),1.16,2.47
